One may read the inhibition as the change of the read-out against control, counted positive when it falls.

The source of these data is PubChem BioAssay.

Assay [1] is described as follows: inhibitors of TNFa-induced NFkB p65 translocation, primary screen, imaging, HUVEC, MLSMR starter and 10KST1 sets (AID 438;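 active means inhibition above 20% together with a positive visual image hit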;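 further: compound added about 3h40 before a 20 min TNFalpha stimulation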;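 on inhibition: signal is the nuclear over cytoplasmic p65 intensity ratio per well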). The settings on record: HUVEC TNFa-induced p65 nuclear translocation; cell count: measured here: nuclei count (cytotoxicity indicator), at 2.08 µM; inhibition: at 2 µM, stronger effect = higher value, 0% TNFa-plus-vehicle, 100% no-TNFa wells.
A short description of assay [2]: inhibitors of mutant huntingtin aggregation, primary screen, imaging, exon1htt(103Q)mCFP cells, high-content imaging (AID 483).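 Further: compound exposure lasted 3 days before fixation.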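 On nuclei count: percent of the per-plate median nuclei count of sample wells.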 The following applies: exon1htt(103Q)mCFP cell line, aggregate imaging, at 2 µM; inhibition of aggregation: stronger effect = higher value; nuclei count: measured here: cell count, toxicity.
Assay [3] can be described thus: inhibitors of E-selectin induction by TNFa, primary screen, imaging, HUVEC, immunofluorescence, MLSMR starter and 10KST1 sets (AID 487;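 active means visually confirmed hit in the image check and inhibition above 20%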;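 on inhibition: signal is fraction of cell area covered by stained E-selectin grains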;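 on nuclei count: 100% = median nuclei count of all wells on the same plate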). The following applies: HUVEC TNFalpha-induced E-selectin immunofluorescence imaging, at 2 µM; inhibition: stronger effect = higher value; nuclei count: measured here: cell number, toxicity.
The target in assay [4] is Voltage-gated potassium channel subunit beta-2 (Rattus norvegicus) (UniProt P62483). Description: KvBeta enzyme negative modulators, primary screen, biochemical, NADPH fluorescence (AID 622;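 active means fluorescence slope higher than the sample average by over 3 SD, cut at about -0.22 in these data, passing the limit was not always enough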;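 further: slope of raw intensity against log time taken from 70 to 1610 s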). The following applies: recombinant KvBeta, 4-cyanobenzaldehyde reduction, at 10 µM, stronger effect = higher value.
Assay [5] shares this target. Kind of assay: KvBeta positive modulators, primary screen, biochemical, NADPH fluorescence (AID 623;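 active means NADPH fluorescence slope more negative than the mean of all samples by about 3 SD, 99.7% confidence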;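 further: fluorescence intensity change per second fitted from 20 to 320 s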). The following applies: Recombinant KvBeta, NADPH fluorescence decrease slope, 10 min; at 10 µM; stronger effect = lower value.
Assay [6] has as its target Alpha-2C adrenergic receptor (Homo sapiens) (UniProt P18825). Kind of assay: modulators of alpha2C/GIRK thallium flux, primary screen, cell-based, HEK293 alpha2C/GIRK1/2 (AID 624;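 active means fluorescence slope after compound addition differing from the mean of all screened samples at 99.7% confidence, in either direction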;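 further: slope of fluorescence ratio to pre-addition baseline per second over 15 to 24 s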). The settings on record: thallium flux BTC fluorescence, at 10 µM, actives lie on both sides.
Assay [7] is described as follows: inhibitors of Sendai virus-induced IRF3 signaling, primary screen, TLR/RLR signaling modifier project, cell-based, Sendai virus stimulus, luciferase, 10K MLSCN set (AID 602276;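 active means inhibition at or above 50% at 10 µM; inactive means inhibition below 50%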;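 further: firefly luciferase from ISG56 promoter only with Renilla not read in this screen; 0% = Sendai virus plus DMSO and 100% = medium plus DMSO without virus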). The following applies: HEK293 RL24 IRF3 luciferase reporter, at 10 µM, stronger effect = higher value. In general terms: A reporter such as luciferase makes a cellular process visible.
A short description of assay [8]: inhibitors of poly I:C-induced TLR3 signaling, primary screen, cell-based, poly I:C stimulus, luciferase, 10K MLSCN set (AID 602277;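 active means inhibition of the reporter signal at or above 50%; inactive means inhibition below 50%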). The settings on record: HEK293-TLR3 RL24 IRF3 luciferase reporter, at 10 µM, stronger effect = higher value.

Activity calls are given as the source filed them.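 How the source made its calls, unless noted: active means visual image review flags a hit and inhibition of aggregation exceeds 20%; inconclusive means visual hit but inhibition at or below 20%; inactive means no hit on visual image review.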

Voltage-gated potassium channel subunit beta-2 (Rattus norvegicus), sequence (P62483 whole entry, looked up): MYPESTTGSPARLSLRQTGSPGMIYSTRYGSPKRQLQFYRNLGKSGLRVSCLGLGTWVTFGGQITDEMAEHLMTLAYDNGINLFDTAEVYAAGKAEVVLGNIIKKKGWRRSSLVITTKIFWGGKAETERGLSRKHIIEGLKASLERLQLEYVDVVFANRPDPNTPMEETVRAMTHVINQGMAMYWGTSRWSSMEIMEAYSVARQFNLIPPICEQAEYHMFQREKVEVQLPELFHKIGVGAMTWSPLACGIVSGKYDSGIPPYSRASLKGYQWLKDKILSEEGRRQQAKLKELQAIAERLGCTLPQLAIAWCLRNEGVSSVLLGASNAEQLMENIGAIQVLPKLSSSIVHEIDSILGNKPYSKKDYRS
Alpha-2C adrenergic receptor (Homo sapiens), sequence (P18825 whole entry, looked up): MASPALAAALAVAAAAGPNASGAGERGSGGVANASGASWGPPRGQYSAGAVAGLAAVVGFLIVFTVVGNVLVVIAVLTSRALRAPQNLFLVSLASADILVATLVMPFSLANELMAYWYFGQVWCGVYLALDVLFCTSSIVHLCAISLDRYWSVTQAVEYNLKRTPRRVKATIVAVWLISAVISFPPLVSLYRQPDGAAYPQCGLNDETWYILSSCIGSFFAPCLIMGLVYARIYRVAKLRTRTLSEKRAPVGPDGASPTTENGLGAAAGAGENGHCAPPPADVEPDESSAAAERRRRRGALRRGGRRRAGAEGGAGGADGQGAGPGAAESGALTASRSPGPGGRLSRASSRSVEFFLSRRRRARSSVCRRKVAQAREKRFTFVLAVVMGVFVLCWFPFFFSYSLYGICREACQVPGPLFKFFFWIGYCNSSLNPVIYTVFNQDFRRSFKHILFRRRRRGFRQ

In the case of `Cn1c(SCC(=O)O)nnc1C1CCCCC1`, in assay [1], the cell count was 396. Also, the inhibition is 1.6% (inactive) in assay [1], -65.8% (inactive) in assay [3], -46.6% (inactive) in assay [7] and -23.7% (inactive) in assay [8]. Besides, the inhibition of aggregation in assay [2] was -3.7% (inactive). The nuclei count was 99.2% in assay [2] and 105% in assay [3]. For the same molecule, the fluorescence slope in assay [4] was -0.515 (inactive). The NADPH fluorescence slope in assay [5] is -8.3e-06 (inactive). Besides, the slope in assay [6] is 0.0074 (inactive).
On to `CCOC(=O)C1CCN(C(=O)c2ccc(Cl)c(Cl)c2)CC1`, for which the cell count in assay [1] came out at 322. Besides, the inhibition is 4.4% (inactive) in assay [1], -64.6% (inactive) in assay [3], -22.5% (inactive) in assay [7] and -5.49% (inactive) in assay [8]. The inhibition of aggregation in assay [2] was 7.9% (inactive). The nuclei count in assay [2] stood at 83.5%; in assay [3], 110%. For the same molecule, the fluorescence slope in assay [4] is -0.522 (inactive). The NADPH fluorescence slope in assay [5] was 1.1e-05 (inactive). For the same molecule, the slope in assay [6] was 0.00596 (inactive).
With `CCOC(=O)C1CCN(c2c(NC3CCCc4ccccc43)c(=O)c2=O)CC1` (centres undefined), the cell count in assay [1] turned out to be 672. In addition, the inhibition in assay [1] is 6.6% (inactive); in assay [3] it was -22.1% (inactive); in assay [7], 7.84% (inactive); in assay [8], 29.9% (inactive). In addition, in assay [2], the inhibition of aggregation is -3.3% (inactive). In addition, the nuclei count in assay [2] came out at 86.1%; in assay [3] it was 98.7%. Further, the fluorescence slope in assay [4] is -0.571 (inactive). In addition, the NADPH fluorescence slope in assay [5] was -3e-05 (inactive). Moreover, the slope in assay [6] was 0.00585 (inactive).
As for `COCCNC(=O)CN1CCN(C(c2ccccc2)c2ccccc2)CC1`, the cell count in assay [1] came to 240. The inhibition in assay [1] was -6.6% (inactive); in assay [3], -7.5% (inactive); in assay [7] it was -12.4% (inactive); in assay [8], -6.81% (inactive). The inhibition of aggregation in assay [2] is 18.2% (inactive). The nuclei count in assay [2] amounted to 77.7%; in assay [3], 86.9%. The fluorescence slope in assay [4] was -0.556 (inactive). Further, the NADPH fluorescence slope in assay [5] was -4.9e-05 (inactive). For the same molecule, the slope in assay [6] is 0.00771 (inactive).
As to `O=C(Nc1cccc2ccccc12)N1CCN(c2ccccc2)CC1`, the cell count in assay [1] was 767. The inhibition was -6.4% (inactive) in assay [1], -12.2% (inactive) in assay [3], 8.28% (inactive) in assay [7] and 15.2% (inactive) in assay [8]. Moreover, the inhibition of aggregation in assay [2] was 26.6% (inactive). Further, the figures for the nuclei count in assay [2] and in assay [3] were 94.9% and 100%, respectively. Further, the fluorescence slope in assay [4] is -0.525 (inactive). Also, the NADPH fluorescence slope in assay [5] is -2.7e-05 (inactive). In addition, in assay [6], the slope was 0.00612 (inactive).
As to `O=C(c1ccco1)N1CCN(c2ccc(Cl)cc2)CC1`, the cell count in assay [1] is 173. Further, the inhibition in assay [1] was -5.1% (inactive); in assay [3] it was 12.5% (inactive); in assay [7], -73.4% (inactive); in assay [8] it was -172% (inactive). The inhibition of aggregation in assay [2] is -6.3% (inactive). Moreover, the figures for the nuclei count in assay [2] and in assay [3] were 82.3% and 93%, respectively. In addition, the fluorescence slope in assay [4] is -0.467 (inactive). For the same molecule, in assay [5], the NADPH fluorescence slope was 7.7e-05 (inactive). Moreover, the slope in assay [6] is 0.00616 (inactive).
Consider `CCOc1ccc(OCC)c(NC(=O)CCCN2C(=O)c3cccnc3C2=O)c1`, for which the cell count in assay [1] is 408. Further, the inhibition was 5.3% (inactive) in assay [1], 42.2% (inactive) in assay [3], -17.2% (inactive) in assay [7] and -8.59% (inactive) in assay [8]. Besides, the inhibition of aggregation in assay [2] was 15.7% (inactive). Besides, the nuclei count in assay [2] came out at 93.7%; in assay [3], 102%. Also, the fluorescence slope in assay [4] was -0.583 (inactive). Besides, the NADPH fluorescence slope in assay [5] was -3.8e-05 (inactive). The slope in assay [6] was 0.00505 (inactive).
On to `CCC(C(=O)O)n1c(C(F)(F)F)nc2ccccc21` (centres undefined), for which, in assay [1], the cell count turned out to be 717. For the same molecule, the inhibition in assay [1] was -29.6% (inactive); in assay [3], -6.3% (inactive); in assay [7] it was 7.44% (inactive); in assay [8], 14.4% (inactive). Also, the inhibition of aggregation in assay [2] is 4.1% (inactive). Moreover, the nuclei count in assay [2] worked out at 103%; in assay [3], 108%. Further, the fluorescence slope in assay [4] is -0.558 (inactive). Also, in assay [5], the NADPH fluorescence slope was -2.1e-05 (inactive). Besides, in assay [6], the slope was 0.00512 (inactive).
`CCn1c(SCC(=O)NC)nnc1C(C)C`: the cell count in assay [1] worked out at 718. The inhibition in assay [1] is -11.9% (inactive); in assay [3] it was -17.9% (inactive); in assay [7], 12.7% (inactive); in assay [8] it was 0.106% (inactive). In addition, in assay [2], the inhibition of aggregation was -4.5% (inactive). For the same molecule, the nuclei count was determined as 99.7% in assay [2] and 104% in assay [3]. The fluorescence slope in assay [4] was -0.307 (inactive). In addition, the NADPH fluorescence slope in assay [5] is -5.6e-05 (inactive). Further, the slope in assay [6] is 0.0053 (inactive).
Regarding `CCc1ccc(N2CC(C(=O)OCC(=O)NC3CCS(=O)(=O)C3)CC2=O)cc1` (centres undefined), the cell count in assay [1] turned out to be 260. The inhibition in assay [1] was 21% (inactive); in assay [3], 6.8% (inactive); in assay [7], 0.238% (inactive); in assay [8], 7.99% (inactive). The inhibition of aggregation in assay [2] was 12% (inactive). Moreover, the nuclei count is 85.2% in assay [2] and 91.9% in assay [3]. The fluorescence slope in assay [4] was -0.468 (inactive). Also, the NADPH fluorescence slope in assay [5] was 7e-05 (inactive). Besides, the slope in assay [6] was 0.00704 (inactive).
`O=C(OCc1ccc2c(c1)OCO2)c1ccc(S(=O)(=O)N2CCCCC2)cc1`: in assay [1], the cell count turned out to be 732. Moreover, the inhibition in assay [1] was 4.4% (inactive); in assay [3], 83.3% (active); in assay [7] it was 7.08% (inactive); in assay [8], 9.8% (inactive). Further, the inhibition of aggregation in assay [2] was -6.1% (inactive). Moreover, the nuclei count in assay [2] turned out to be 102%; in assay [3], 87.7%. The fluorescence slope in assay [4] is -0.415 (inactive). The NADPH fluorescence slope in assay [5] was -5.1e-05 (inactive). Moreover, in assay [6], the slope is 0.00821 (inactive).
On to `Cc1nc2sc(C(c3cccs3)N3CCOCC3)c(O)n2n1` (centres undefined), for which the cell count in assay [1] is 591. The inhibition was -0.3% (inactive) in assay [1], -5.1% (inactive) in assay [3], 9.99% (inactive) in assay [7] and 32.1% (inactive) in assay [8]. Besides, the inhibition of aggregation in assay [2] was -28.8% (inactive). Further, the results for the nuclei count in assay [2] and in assay [3] were 112% and 115%, respectively. The fluorescence slope in assay [4] is -0.553 (inactive). The NADPH fluorescence slope in assay [5] is -4.2e-05 (inactive). Further, the slope in assay [6] is 0.00703 (inactive).
Regarding `Cc1nn(C(=O)c2ccoc2C)c(N)c1-c1ccccc1`, the cell count in assay [1] was determined as 764. Also, the inhibition is -1.1% (inactive) in assay [1], -25.3% (inactive) in assay [3], -27.9% (inactive) in assay [7] and -123% (inactive) in assay [8]. Moreover, the inhibition of aggregation in assay [2] is -13.8% (inactive). Further, the values for the nuclei count in assay [2] and in assay [3] were 132% and 116%, respectively. For the same molecule, the fluorescence slope in assay [4] was -0.534 (inactive). Besides, the NADPH fluorescence slope in assay [5] was -4.2e-05 (inactive). For the same molecule, the slope in assay [6] is 0.007 (inactive).
On to `COCCn1c(SCC(=O)Nc2sc(C)c(C)c2C#N)nnc1C(C)C`, for which the cell count in assay [1] came out at 593. In addition, the inhibition in assay [1] was -11.7% (inactive); in assay [3] it was 18.9% (inactive); in assay [7] it was 11.9% (inactive); in assay [8], 5.56% (inactive). Besides, the inhibition of aggregation in assay [2] is 25.9% (inactive). Also, the nuclei count turned out to be 73% in assay [2] and 78.2% in assay [3]. Further, the fluorescence slope in assay [4] is -0.491 (inactive). For the same molecule, in assay [5], the NADPH fluorescence slope was -7.2e-05 (inactive). For the same molecule, in assay [6], the slope is 0.00431 (inactive).
